27 sequences from the supplement of paper PMC3545927 can be followed below.

This is one part of the list. The true hit rate is not given.

The target of the experiment is furin, P09958. Description: furin cleavage Z-score vs untreated control; higher = more cleavage, active = 3.5 or more, inactive = 1 or less, 8 variable residues between constant flanks. The method, boiled down:
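Magnetic beads held 8-mer peptides by the N-terminus, each fused to a cDNA oligonucleotide, and purified furin was added for 7.5, 15 or 30 min. Released DNA was sequenced after PCR adapter tagging. The cleavage Z-score is the log count relative to furin-free reactions, lowess-adjusted and divided by median absolute deviation.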
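Further: purified furin at 1:10 enzyme:substrate in 50 mM HEPES pH 7.5.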

furin, P09958, sequence (P09958 whole entry, the tested form may be a part): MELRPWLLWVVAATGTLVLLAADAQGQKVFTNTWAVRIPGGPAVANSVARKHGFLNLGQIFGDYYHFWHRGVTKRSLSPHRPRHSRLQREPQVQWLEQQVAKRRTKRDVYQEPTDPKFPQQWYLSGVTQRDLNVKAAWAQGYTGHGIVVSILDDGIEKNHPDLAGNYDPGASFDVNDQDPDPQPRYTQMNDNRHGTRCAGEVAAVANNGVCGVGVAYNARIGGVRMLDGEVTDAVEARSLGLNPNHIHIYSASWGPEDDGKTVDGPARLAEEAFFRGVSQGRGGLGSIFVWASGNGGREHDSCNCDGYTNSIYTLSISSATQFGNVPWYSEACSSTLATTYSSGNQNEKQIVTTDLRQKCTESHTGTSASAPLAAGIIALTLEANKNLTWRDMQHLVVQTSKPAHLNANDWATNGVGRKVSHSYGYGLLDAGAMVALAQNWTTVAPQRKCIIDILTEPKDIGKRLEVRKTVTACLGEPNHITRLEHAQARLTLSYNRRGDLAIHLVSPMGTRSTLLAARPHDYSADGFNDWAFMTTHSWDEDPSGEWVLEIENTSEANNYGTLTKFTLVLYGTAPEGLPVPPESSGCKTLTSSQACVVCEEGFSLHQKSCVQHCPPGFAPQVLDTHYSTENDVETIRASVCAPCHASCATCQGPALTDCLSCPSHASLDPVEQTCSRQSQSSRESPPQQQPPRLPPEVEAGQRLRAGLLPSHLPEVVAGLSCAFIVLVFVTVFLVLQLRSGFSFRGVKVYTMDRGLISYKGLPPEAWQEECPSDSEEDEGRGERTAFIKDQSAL

Regarding CAREMEECSQAGNASASA [HC1793], the “furin cleavage Z-score” value is 0.916 (inactive) (7.5 min), -0.677 (inactive) (15 min) and 1.51 (30 min).

As for CAWETARHTPAGNASASA [HC1569], the “furin cleavage Z-score” value (7.5 min) is 0.673 (inactive), the “furin cleavage Z-score” value (15 min) is 0.503 (inactive) and the “furin cleavage Z-score” value (30 min) is -0.633 (inactive).

As for CAPKGPVIQMAGNASASA [HC707], the “furin cleavage Z-score” value is -0.0909 (inactive) (7.5 min), 0.949 (inactive) (15 min) and 0.762 (inactive) (30 min).

In the case of CAVVNCSMSYAGNASASA [HC2041], the “furin cleavage Z-score” value reads like this: (7.5 min) 0.601 (inactive); (15 min) 1.6; (30 min) -0.0752 (inactive).

Turning to CATARRHGRDAGNASASA [FS-878], the “furin cleavage Z-score” value is 6.42 (active) (7.5 min), 7.12 (active) (15 min) and 6.27 (active) (30 min).

In the case of CAAPGRDGRDAGNASASA [FS-397], the “furin cleavage Z-score” value was -0.000356 (inactive) (7.5 min), -1.26 (inactive) (15 min) and -0.555 (inactive) (30 min).

For the sequence CATAARRLRDAGNASASA [FS-382], the “furin cleavage Z-score” value is, setting by setting: (7.5 min) 1.54; (15 min) 3.67 (active); (30 min) 3.74 (active).

For CAGRTGRGKPAGNASASA [HC905], the “furin cleavage Z-score” value is, setting by setting: (7.5 min) -1.05 (inactive); (15 min) -0.843 (inactive); (30 min) -1.55 (inactive).

Turning to CARKKRLENRAGNASASA [FS-2214], the “furin cleavage Z-score” value by setting is: (7.5 min) 1.32; (15 min) 0.582 (inactive); (30 min) 0.84 (inactive).

For CADISRIKRGAGNASASA [FS-756], the “furin cleavage Z-score” value runs as follows: (7.5 min) 2.64; (15 min) 4.17 (active); (30 min) 2.27.

For the sequence CAHKSRKERRAGNASASA [FS-536], the “furin cleavage Z-score” value was 1.88 (7.5 min), 4.97 (active) (15 min) and 3.69 (active) (30 min).

In the case of CADSSRIKRRAGNASASA [FS-1449], the “furin cleavage Z-score” value (7.5 min) was 8.08 (active), the “furin cleavage Z-score” value (15 min) is 10.6 (active) and the “furin cleavage Z-score” value (30 min) is 8.94 (active).

Regarding CARKKRIKRRAGNASASA [FS-2266], the “furin cleavage Z-score” value (7.5 min) is 13.1 (active), the “furin cleavage Z-score” value (15 min) is 14.5 (active) and the “furin cleavage Z-score” value (30 min) is 11.5 (active).

In the case of CAWVCCSMSYAGNASASA [HC1988], the “furin cleavage Z-score” value runs as follows: (7.5 min) 0.172 (inactive); (15 min) 0.44 (inactive); (30 min) 1.05.

For CARPLRGVSGAGNASASA [FS-3018], the “furin cleavage Z-score” value was -0.934 (inactive) (7.5 min), -0.697 (inactive) (15 min) and -0.66 (inactive) (30 min).

With CAEAALENLVAGNASASA [HC533], the “furin cleavage Z-score” value was -0.446 (inactive) (7.5 min), -0.46 (inactive) (15 min) and -1.1 (inactive) (30 min).

For CARLKKIKDDAGNASASA [FS-1740], the “furin cleavage Z-score” value by setting is: (7.5 min) -0.946 (inactive); (15 min) -0.774 (inactive); (30 min) -1.39 (inactive).

As for CARLKRAVSEAGNASASA [FS-2704], the “furin cleavage Z-score” value is, setting by setting: (7.5 min) 8.88 (active); (15 min) 10.6 (active); (30 min) 7.25 (active).

With CARLKRIVFDAGNASASA [FS-2570], the “furin cleavage Z-score” value (7.5 min) is 0.11 (inactive), the “furin cleavage Z-score” value (15 min) was 0.63 (inactive) and the “furin cleavage Z-score” value (30 min) was 1.98.

As to CARLKRAVWIAGNASASA [FS-2989], the “furin cleavage Z-score” value by setting is: (7.5 min) 5.97 (active); (15 min) 7.83 (active); (30 min) 8.13 (active).

With CARLDRHVFIAGNASASA [FS-2042], the “furin cleavage Z-score” value is, setting by setting: (7.5 min) -0.675 (inactive); (15 min) -1.39 (inactive); (30 min) -0.0693 (inactive).

CARLKRTNGNAGNASASA [FS-1963]: the “furin cleavage Z-score” value (7.5 min) was 0.424 (inactive), the “furin cleavage Z-score” value (15 min) was found to be 2.26 and the “furin cleavage Z-score” value (30 min) came to 1.1.

Turning to CARLKRHPEEAGNASASA [FS-2276], the “furin cleavage Z-score” value by setting is: (7.5 min) 1.2; (15 min) 3.98 (active); (30 min) 3.45.

With CARLKRRQEEAGNASASA [FS-2709], the “furin cleavage Z-score” value (7.5 min) is -0.805 (inactive), the “furin cleavage Z-score” value (15 min) is 0.691 (inactive) and the “furin cleavage Z-score” value (30 min) turned out to be 1.04.

Regarding CARLKRVVPDAGNASASA [FS-2221], the “furin cleavage Z-score” value (7.5 min) turned out to be 3.21, the “furin cleavage Z-score” value (15 min) is 5.12 (active) and the “furin cleavage Z-score” value (30 min) is 6 (active).

Consider CAEVVTSSWVAGNASASA [HC2217], for which the “furin cleavage Z-score” value (7.5 min) was 0.949 (inactive), the “furin cleavage Z-score” value (15 min) was 3.4 and the “furin cleavage Z-score” value (30 min) was -0.0256 (inactive).

Turning to CANTPCSGSWAGNASASA [HC1841], the “furin cleavage Z-score” value is, setting by setting: (7.5 min) -0.658 (inactive); (15 min) -0.9 (inactive); (30 min) -0.678 (inactive).
